Source: PubChem BioAssay (National Center for Advancing Translational Sciences (NCATS))
NS1 function inh = influenza NS1 inhibition. Potency, µM (titrated, usually from 46.1 µM), for inactives: top-dose activity, positive = more growth. 270,000 compounds, 0.4% hits. AID 2326; calls by dose curve; further: potency means the concentration at half of the fitted maximal effect; actives are rising curves; nearly all actives have a fitted effect of over 50% in size
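Recovery from NS1-induced slow growth read by OD600 in budding yeast switched to galactose assay medium (pH 6.0, -URA) at 1:100 dilution. Compound 23 nl per well; the matching strain lacking NS1 serves as control.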
SARS PLP yeast = inhibitors of SARS-CoV papain-like protease in yeast. S. cerevisiae expressing SARS-CoV PLpro, growth rescue. Potency, µM (highest dose often 32.9 µM), without a hit: top-dose activity, positive = growth rescue, actives largely listed as activators. 330,000 compounds, 0.19% hits; calls by dose curve; further: potency means the concentration at half of the fitted maximal effect; 0% is about no effect; nearly all actives have a fitted effect of over 55% in size
Pf growth 96h = P. falciparum growth inhibition at 96 hour, primary screen for plastid delayed-death inhibitors. P. falciparum luciferase reporter growth, 96 h. Potency, µM (top dose mostly 28.7 µM), without a hit: at the top dose activity change, negative = inhibition, usual class: inhibitors. 320,000 compounds, 6.9% hits. AID 504834; further: potency means the concentration at half of the fitted maximal effect; on the % scale 0 is the no-effect control and ±100 the full control effect
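Delayed-death screen, second-generation endpoint: infected erythrocytes, 2% hematocrit, 0.05% parasitemia final; 96 hours at 37 C, 5% CO2; luciferase detection reagent; luminescence decrease equals reduced growth.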
Pf growth 48h = inhibits P. falciparum growth in the first generation, 48 h; P. falciparum luciferase growth in erythrocytes, 48 h; 310,000 compounds, 5.9% hits; Potency, µM (highest dose often 28.7 µM), inactives show at the top dose activity change, negative = inhibition, actives largely listed as inhibitors; further: potency means the concentration at half of the fitted maximal effect; on the % scale 0 is the no-effect control and ±100 the full control effect
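First compound was added to culture medium, then infected red cells at 0.1% parasitemia and 2% hematocrit (final). After incubation at 37 C under 5% CO2, luciferase detection reagent was dispensed and light output recorded.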
Cycloheximide cs = affects cycloheximide protein synthesis inhibition readout, counter-screen | cell reporter, cycloheximide protein synthesis inhibition counterscreen | max response, % | 300,000 compounds, 12% hits | AID 2314; in the data active means max response mostly above about 13%, no sharp cut-off; inactive means mostly below about 14%; further: read at 38.3 µM for the half of the compounds with a filed dose; 0% is about no effect
Shiga toxin inh = blocks Shiga toxin action in Vero cells; inhibition, % at 38.7 µM; Vero cells, Shiga toxin protein synthesis inhibition reporter; 290,000 compounds, 9.2% hits; AID 2315; in the data active means inhibition mostly above about 28%, no sharp cut-off; inactive means mostly below about 43%; further: 0% is about no effect
An asterisk follows results filed as active; [ ] = remark or other dose. Compounds with a hit are over-represented: about 21% of the library has one in this group of screens. Unless noted, the call rests on the fitted dose curve; in most records, active means well fitted inhibition curve with a large enough effect; inconclusive means small, poorly fitted or top-dose-only effect, or another doubt; inactive means no such curve, though single readings can be large or run the other way.

For O=C(NCc1ccc(Cl)cc1)c1cccc(NC2=NC3CS(=O)(=O)CC3S2)c1 (stereo not given) the results were NS1 function inh -1.6%, SARS PLP yeast -3.7%, Pf growth 96h 38.1%, Pf growth 48h 4.5%, Cycloheximide cs -3.0 and Shiga toxin inh 0.6.
Screening Cc1ccc(S(=O)(=O)N2CCOCC2)cc1C(=O)Nc1ccc2c(c1)OCCO2 returned SARS PLP yeast -2.3%, Pf growth 96h -17.7% and Pf growth 48h -19.6%.
`CC(=O)c1cccc(N(CC(=O)Nc2ccccc2C(=O)N2CCCC2)S(C)(=O)=O)c1` gave NS1 function inh 1.4%, SARS PLP yeast -1.4%, Pf growth 96h 15.5%, Pf growth 48h 41.2%, Cycloheximide cs 0.3 and Shiga toxin inh -13.1.
Screening O=C(COc1ccc2oc(-c3ccccc3)cc(=O)c2c1)NCc1ccco1 returned NS1 function inh -8.8%, SARS PLP yeast -2.7%, Pf growth 96h 11.3%, Pf growth 48h 2.7%, Cycloheximide cs 24.6* and Shiga toxin inh 58.4.
For Cc1cc(C)c(-c2csc(NC(=O)C3=COCCO3)n2)c(C)c1 the results were SARS PLP yeast -26.7%, Pf growth 96h inconclusive and Pf growth 48h 9.28µM*.
For CC(=O)Nc1ccc(S(=O)(=O)NCCc2csc(-c3cccnc3)n2)cc1 the results were NS1 function inh 7.8%, SARS PLP yeast -2.4%, Pf growth 96h 8.28µM*, Pf growth 48h -9.4%, Cycloheximide cs 8.2 and Shiga toxin inh -7.4.
CC(Oc1cccc(Cl)c1)C(=O)Nc1ccc(N2CCOCC2)cc1N1CCOCC1 (stereo not given) was read as SARS PLP yeast -23.3%, Pf growth 96h inconclusive and Pf growth 48h 6.57µM*.
COc1ccc(Cl)cc1NC(=O)c1cc(-c2ccccc2O)n[nH]1 was read as NS1 function inh inconclusive, SARS PLP yeast -11.3%, Pf growth 96h 10.4µM*, Pf growth 48h 10.4µM*, Cycloheximide cs 10.3 and Shiga toxin inh 12.9.
`CC(Oc1ccc2c3c(c(=O)oc2c1)CCCC3)C(=O)NC1CC(C)(C)NC(C)(C)C1` (stereo not given) gave NS1 function inh -3.0%, SARS PLP yeast -1.8%, Pf growth 96h 9.28µM*, Pf growth 48h 14.7µM*, Cycloheximide cs 2.3 and Shiga toxin inh -8.7.
`COc1cccc(C(=O)/C=C2\Sc3ccccc3N2C)c1` gave SARS PLP yeast -3.5%, Pf growth 96h 11.8%, Pf growth 48h 198.8%, Cycloheximide cs 31.2* and Shiga toxin inh 83.9*.
`O=S(=O)(/N=C(/Nc1nc2ccccc2s1)c1ccccc1)c1ccccc1` gave SARS PLP yeast -2.2%, Pf growth 96h 107.5% and Pf growth 48h 122.8%.
`O=C(Nc1ccc(Br)cn1)c1ccc2nccnc2c1` gave NS1 function inh -15.7%.
`COc1cc(NC(=O)CSc2nc3[nH]ncc3c(=O)n2-c2ccccc2C)cc(OC)c1OC` gave NS1 function inh -7.5%, SARS PLP yeast 1.2%, Pf growth 96h 6.1%, Pf growth 48h 10.4µM*, Cycloheximide cs -5.0 and Shiga toxin inh -17.0.
Cc1ccc(N(C)S(=O)(=O)c2cccc(C(=O)Nc3ccc(N4CCOCC4)cc3)c2)cc1 was read as SARS PLP yeast 18.7%, Pf growth 96h 10.4µM* and Pf growth 48h inconclusive.
Screening O=C(NCc1ccccc1)C1CCN(c2nc(-c3ccccc3)nc3c2CCC3)CC1 returned NS1 function inh -58.0%, SARS PLP yeast -1.6%, Pf growth 96h 18.9%, Pf growth 48h inconclusive, Cycloheximide cs 11.4 and Shiga toxin inh -5.9.
For CN(CCc1ccccn1)C(=O)CCC1CCCN(C(=O)c2cccc(N(C)C)c2)C1 (stereo not given) the results were NS1 function inh 7.3%, SARS PLP yeast 0.1%, Pf growth 96h 9.3%, Pf growth 48h 11.6%, Cycloheximide cs -3.3 and Shiga toxin inh -5.1.
For CCN1C(=O)c2ccccc2S(=O)(=O)c2ccc(C(=O)NC(C)C)cc21 the results were NS1 function inh 4.3%, SARS PLP yeast -1.5%, Pf growth 96h inconclusive, Pf growth 48h 0.2%[0.00184 µM], Cycloheximide cs -1.8 and Shiga toxin inh -6.7.
`COC(=O)c1cccnc1-n1c(=O)c2cccnc2n(Cc2cccc(OC)c2)c1=O` gave NS1 function inh -4.1%, SARS PLP yeast -0.4%, Pf growth 96h inconclusive, Cycloheximide cs -3.8 and Shiga toxin inh -0.7.
